High-throughput results from PubChem.
ALR H2O2 inh – human ALR oxidase inhibition via reduced H2O2 | P55789 | purified ALR, DTT oxidation, H2O2 HRP-luminol luminescence | inhibition, % (concentration not given with the values) | actives 3.8% (n = 290,000);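 active = mean replicate inhibition above about 79%, with every replicate also reaching it, limit read from the data; inconclusive = only one of the two criteria met; inactive = mean below limit and not every replicate reaching it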
Target sequence (P55789 whole entry, looked up): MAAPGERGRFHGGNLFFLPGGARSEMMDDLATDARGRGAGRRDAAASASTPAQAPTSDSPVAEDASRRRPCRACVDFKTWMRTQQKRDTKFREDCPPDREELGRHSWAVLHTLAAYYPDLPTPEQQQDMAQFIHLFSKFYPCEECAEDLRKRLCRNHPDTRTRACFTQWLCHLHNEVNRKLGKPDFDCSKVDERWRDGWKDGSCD
Cardio protect – myocardial damage modulation in H9c2 cells | actives 0.63% (n = 360,000) | protection from H2O2 cell death, % at 20 µM | H9c2 cardiomyocytes, H2O2 injury protection, ATPLite, 2 h;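 active = compounds giving at least 50% protection of heart cells from peroxide-induced death in the single-dose screen, raw or plate-pattern-corrected value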;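 note: 0% = DMSO wells with peroxide and 100% = DMSO wells without peroxide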
PfM18AAP inh-1 – PfM18AAP enzyme inhibition | inhibition, % at 7.35 µM | recombinant PfM18AAP, H-Glu-NHMec fluorogenic cleavage | actives 1.2% (n = 290,000);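 active = inhibition above the campaign mean inhibition over all tested compounds plus 3 SD, cut at about 28% in these data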;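 note: 0% = plate median of test compound wells and 100% = 2 mM ZnCl2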
PfG6PD inh – PfG6PD (Plasmodium falciparum) enzyme inhibition; actives 0.78% (n = 350,000); inhibition, % at 20 µM; PfGluPho enzyme, NADPH resazurin-diaphorase fluorescence;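 active = inhibition reaching at least a set limit at 20 µM in the primary screen, cut at about 59% in these data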;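 note: 0% = DMSO wells with substrate and 100% = DMSO wells lacking glucose-6-phosphate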
PHOSPHO1 inh – inhibitors of human PHOSPHO1 phosphatase; inhibition, % at 13.3 µM; Q8TCT1; recombinant PHOSPHO1, absorbance phosphatase assay; actives 1.1% (n = 290,000); AID 1565; in the data active = inhibition above about 60%
Target sequence (Q8TCT1 whole entry, looked up): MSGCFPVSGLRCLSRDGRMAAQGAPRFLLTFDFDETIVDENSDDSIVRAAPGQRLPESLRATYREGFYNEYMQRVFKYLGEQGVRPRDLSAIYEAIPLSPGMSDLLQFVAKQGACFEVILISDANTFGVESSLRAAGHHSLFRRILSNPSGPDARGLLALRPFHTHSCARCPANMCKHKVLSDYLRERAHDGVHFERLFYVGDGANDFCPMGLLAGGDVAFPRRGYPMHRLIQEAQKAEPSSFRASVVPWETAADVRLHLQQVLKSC
PfM18AAP inh-2 – confirmation of Plasmodium falciparum M18 aspartyl aminopeptidase inhibitors | shares compounds with PfM18AAP inh-1 | recombinant PfM18AAP, H-Glu-NHMec fluorogenic cleavage | inhibition, % at 7.35 µM | actives 28% (n = 2,400) | AID 2170;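 active = mean inhibition over replicate wells above the hit cutoff set for the earlier primary screen, cut at about 29% in these data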;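 note: 0% = median of test compound wells and 100% = 2 mM ZnCl2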
CTSL1 confirm – counter-screen for PFM18AAP inhibitors: confirmation of human cathepsin L inhibitors. shares compounds with PfM18AAP inh-1. purified cathepsin L1, Z-Leu-Arg-MCA fluorescence. inhibition, % at 5.96 µM. 2,400 tested, under 10 active;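 active = average inhibition across replicates above the hit cutoff set in the earlier primary screen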;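 note: 0% = median of test compound wells and 100% = Z-Phe-Ala-diazomethylketone 1 µM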
PfGluPho conf – PfG6PD inhibition, single-dose confirmed; shares compounds with PfG6PD inh; AID 504753; recombinant PfGluPho, NADPH-diaphorase-resazurin fluorescence; actives 34% (n = 2,400); inhibition, % at 20 µM;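 active = inhibition of at least 50% at 20 µM in any single replicate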;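 note: 0% = DMSO with substrate and 100% = DMSO lacking glucose-6-phosphate substrate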
Diaph ctr 10uM – inhibits diaphorase or oxidizes, flagging false PfG6PD hits. AID 504862. actives 39% (n = 820). diaphorase-coupled resazurin reduction, fluorescence, NADPH 10 uM. inhibition, % at 20 µM. shares compounds with PfG6PD inh;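 active = average inhibition reaching 50% or more with the compound at 20 µM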;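 note: resorufin red fluorescence formed as diaphorase reduces resazurin using NADPH; 0% = DMSO with enzyme and 100% = DMSO without enzyme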
Diaph ctr 30uM – counter-screen for P. falciparum G6PD inhibitors: diaphorase inhibitors, oxidizers. Diaphorase/resazurin coupled assay, resorufin fluorescence, 30 uM NADPH. inhibition, % at 20 µM. actives 29% (n = 820). shares compounds with PfG6PD inh. AID 504863;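 active = inhibition averaging 50% or more, tested at 20 µM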;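 note: 0% = DMSO with enzyme and 100% = DMSO wells lacking diaphorase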
An asterisk follows results filed as active; u = inconclusive; x = no result shown. Hits are enriched below; roughly 5.6% of the tested compounds scored in any of these assays.

SMILES | ALR H2O2 inh | Cardio protect | PfM18AAP inh-1 | PfG6PD inh | PHOSPHO1 inh | PfM18AAP inh-2 | CTSL1 confirm | PfGluPho conf | others
Oc1ccc(Br)cc1CNc1cccc2cccnc12 | x | -11 | 46* | 72* | 3 | -3 | 103* | 15
OC(CNCc1ccccc1)Cn1ccc2ccccc21 (stereo not given) | -8 | 15 | 3 | 3 | 8 | x | x | x
CCOc1ccccc1N/C(=C(/C(Cl)=C(Cl)Cl)[N+](=O)[O-])n1cncn1 | -1 | 5 | 83* | -5 | 14 | 74* | 5 | x
COc1ccc(C)cc1NC(=O)CCNS(=O)(=O)c1ccc2c(c1)CCC(=O)N2 | 2 | -1 | -3 | 20 | 40 | x | x | x
Cc1cc(C)c(NC(=S)NCC2CCN(C(C)c3ccccc3)C2)c(C)c1 (stereo not given) | 11 | 2 | 53* | 84* | 36 | 3 | -2 | 76* | Diaph ctr 10uM=0;Diaph ctr 30uM=-3
CCOC(=O)c1ccc2c(c1)C1C=CCC1C(C(=O)O)N2 (stereo not given) | 10 | x | 4 | x | 7 | x | x | x
Cc1ccc(S(=O)(=O)CCC(=O)NCc2ccccc2F)cc1 | 3 | -3 | x | -3 | x | x | x | x
CCS(=O)(=O)c1cc([N+](=O)[O-])c(Sc2ccccc2NC(C)=O)s1 | 4 | 0 | 35* | 62* | -98 | -32 | 2 | -8
CCOc1ccccc1NC(=S)Nn1cnnc1 | -1 | 2 | 74* | 62* | -15 | 56* | 5 | 30
Cc1ccc(NC(=S)NCC2CCN(C(C)c3ccccc3)C2)cc1 (stereo not given) | 0 | 2 | 3 | 10 | -29 | x | x | x
CC(C)n1c(=S)[nH]c2c1c(=O)[nH]c(=O)n2C | 13 | 9 | 36* | 67* | 62* | 29* | -1 | 33
NNc1ncnc2c1cnn2-c1ccccc1 | 53 | 15 | 36* | -21 | 32 | -3 | -1 | x
CCC(NC(=S)NCc1ccc(F)cc1)c1ccccc1 (stereo not given) | 4 | -9 | 1 | 13 | -2 | x | x | x
O=S(=O)(c1ccc(F)cc1)N1CCN(c2nc(-c3cccnc3)nc3ccccc23)CC1 | 9 | 35 | x | -12 | x | x | x | x
Cc1ccccc1-n1sc2cc(F)ccc2c1=O | x | -25 | 70* | 114* | 42 | 64* | -7 | 114* | Diaph ctr 10uM=-12;Diaph ctr 30uM=-25
NS(=O)(=O)c1ccc(Nc2nc(-c3ccc(O)cc3)cs2)cc1 | u | 19 | 45* | 70* | 9 | 44* | -2 | 11
Cc1ccc(NC(=O)CSc2ncn[nH]2)cc1 | -3 | -1 | 32* | -13 | 11 | 11 | 0 | x
CC1CCCC(NC(=O)CN(C)CC(=O)Nc2ccc(F)cc2)C1C (stereo not given) | 1 | 2 | x | -8 | x | x | x | x
COc1cnn(-c2ccccc2)c(=O)c1SCc1ccc(Cl)cc1Cl | 98* | -7 | 36* | 66* | 54 | -30 | -4 | -3
C[C@H](CO)N1C[C@H](C)[C@@H](CN(C)C(=O)C2CC2)OCc2cnnn2CCCC1=O | x | 5 | x | 2 | x | x | x | x
Cc1c(NC(=S)N/N=C/c2ccc(Br)cc2)c(=O)n(-c2ccccc2)n1C | x | 1 | 13 | -8 | 18 | x | x | x
O=C(CN1CCN(c2ccc(O)cc2)CC1)N1CCc2ccccc21 | 80* | -6 | 42* | 63* | 27 | 1 | 4 | 20
O=C(CCc1ccc(O)c(O)c1)N/N=C/c1ccc2c(c1)OCO2 | 95* | 87* | 79* | 62* | 23 | 50* | 4 | 34
Cc1cc(NC(=O)CN2CCN(c3ccc(O)cc3)CC2)no1 | 99* | 3 | 35* | 68* | -8 | -13 | 1 | 36
Cc1ccc(CN2CCN(Cc3ccc4cccc(F)c4n3)CC2CCO)cc1 (stereo not given) | 0 | -1 | 1 | -15 | x | x | x | x
SMILES | ALR H2O2 inh | Cardio protect | PfM18AAP inh-1 | PfG6PD inh | PHOSPHO1 inh | PfM18AAP inh-2 | CTSL1 confirm | PfGluPho conf | others
NS(=O)(=O)c1ccc(CCNC(=O)CCNS(=O)(=O)c2ccccc2C(F)(F)F)cc1 | -3 | 0 | x | -1 | x | x | x | x
CC(=O)c1cc(C)c(OC(=O)c2ccccc2)c(C)c1 | x | -11 | x | 1 | x | x | x | x
CNC(=S)NNc1ccccc1[N+](=O)[O-] | 98* | -3 | 57* | 33 | -62 | 61* | 1 | x
COc1ccc(OC)c(NC(=O)CSc2nc3[nH]c(=O)cc(O)c3s2)c1 | -18 | 7 | x | -1 | x | x | x | x
CCc1nnc(N/N=C/c2ccc(-c3ccc([N+](=O)[O-])cc3)o2)n1N | -17 | 3 | 43* | 69* | 4 | -36 | -3 | 27
Cc1nc(NC(=O)/C=C/c2ccco2)sc1C | x | -1 | 4 | -4 | -24 | x | x | x
O=C(C1CC(=O)N(c2ccc3c(c2)OCCO3)C1)N1CCN(c2ccccc2)CC1 (stereo not given) | x | 3 | 1 | 13 | 28 | x | x | x
COc1cc(O)c(NC(C)=O)c2nonc12 | 23 | 1 | 33* | 64* | 3 | 27 | 1 | 43
CCn1c(N)c(C(=O)NC)sc1=S | 99* | -5 | 50* | 80* | 56 | 37* | -1 | 50* | Diaph ctr 10uM=-27;Diaph ctr 30uM=-20
O=C(COc1ccc2ccccc2c1Br)Nn1cnnc1 | -35 | 2 | 56* | -22 | 21 | 37* | -2 | x
CN1CCc2cccc3c2[C@@H]1Cc1ccc(O)c(O)c1-3 | x | 32 | 36* | 89* | 4 | 79* | 3 | 86* | Diaph ctr 10uM=10;Diaph ctr 30uM=6
Cc1nnc(N/N=C\c2ccc(-c3ccccc3[N+](=O)[O-])o2)n1N | -19 | -24 | 43* | 82* | -5 | -19 | 0 | 38
Oc1ccccc1NCC(O)Cn1ccc2ccccc21 (stereo not given) | u | -19 | 56* | 66* | 21 | 18 | 1 | 28
O=c1c2ccccc2sn1-c1ccc(S(=O)(=O)N2CCCC2)cc1 | 7 | -8 | 33* | 111* | -18 | -23 | -4 | 105* | Diaph ctr 10uM=-9;Diaph ctr 30uM=-5
C[C@H](CO)N1C[C@H](C)[C@@H](CN(C)S(=O)(=O)c2ccccc2)Oc2ccc(NC(=O)CCC(F)(F)F)cc2C1=O | -1 | 10 | x | 7 | x | x | x | x
CCCCC(=O)N(C)c1c(C)nc2ccc(C(=O)NCc3ccccc3OC)cn12 | x | 7 | x | x | x | x | x | x
O=C(CCn1nc(-c2ccccc2)ccc1=O)N1CCN(c2ccccc2)CC1 | u | 2 | -6 | -2 | 1 | x | x | x
COCCN(C(=O)c1ccc(N2CCCC2=O)cc1)c1c(N)n(Cc2ccccc2)c(=O)[nH]c1=O | 3 | 0 | x | -3 | x | x | x | x
S=c1nn[nH]c2ccccc12 | x | -1 | x | 18 | x | x | x | x
